The values below come from PubChem BioAssay (NCATS).

Results filed as inconclusive are left out. Active and inactive are the calls of the source. The call rests on the fitted dose curve; in most records, active means well fitted inhibition curve with a large enough effect; inconclusive means small, poorly fitted or top-dose-only effect; inactive means flat fitted curve, though single readings scatter.
On the % scale 0 is the no-effect control and ±100 the full control effect.

Chain of Calcium and integrin-binding protein 1 (Homo sapiens) (Q99828 whole entry, looked up): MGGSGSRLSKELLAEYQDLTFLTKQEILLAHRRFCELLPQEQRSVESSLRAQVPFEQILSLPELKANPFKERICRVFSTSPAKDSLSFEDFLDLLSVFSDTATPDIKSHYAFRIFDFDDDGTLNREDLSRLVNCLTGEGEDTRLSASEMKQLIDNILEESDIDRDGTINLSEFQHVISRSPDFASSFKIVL

The target in this experiment is Calcium and integrin-binding protein 1 (Homo sapiens) (UniProt Q99828). The experiment in a line: Primary qHTS for Identification of Calcium Integrin Binding Protein 1 (CIB1) Competitor (AID 1508620).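 Further: GST tagged CIB1 binding a fluorescein labelled alphaIIb integrin peptide tracer; top concentration of the series differs between compounds.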 As to conditions: CIB1-GST / FITC-alphaIIb peptide fluorescence polarization; series mostly up to 57.7 µM; activity change, negative = inhibition: at the top concentration. Summed up:
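Fluorescence polarization competition: CIB1-GST (1 uM final) preincubated with compound 15 min at room temperature, then FITC-labeled alphaIIb peptide (100 nM final) added for another 15 min. Polarization read at Ex 480/Em 540.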
(Quantitative high-throughput screening tests each substance at several concentrations.)
Take `CC1=CC(=O)CC(C)(C)[C@@]1(O)/C=C/C(C)O[C@@H]1O[C@H](CO)[C@@H](O)[C@H](O)[C@H]1O` (some centres not stated): the “activity change, negative = inhibition” value was -8.12% (inactive). Turning to `CC1(C)CC[C@]2(C(=O)O[C@@H]3O[C@H](CO[C@@H]4O[C@H](CO)[C@@H](O)[C@H](O)[C@H]4O)[C@@H](O)[C@H](O[C@@H]4O[C@H](CO)[C@@H](O)[C@H](O)[C@H]4O)[C@H]3O)CC[C@]3(C)C(=CCC4[C@@]5(C)CC[C@H](O[C@@H]6OC[C@@H](O)[C@H](O)[C@H]6O)[C@@](C)(C(=O)O)C5CC[C@]43C)[C@@H]2C1` (some centres not stated), the “activity change, negative = inhibition” value was 2.56% [at 30.2 µM] (inactive). On to `C=C1C[C@H](O)[C@@H](O)[C@@]2(C)C1[C@@H](O)[C@H]1OC(=O)C3[C@@H](C)[C@@H](O)[C@H](O)C2[C@]31C` (some centres not stated), for which the “activity change, negative = inhibition” value is 18.9% (inactive). Regarding `C=C1CCC2(OC1)OC1CC3C4CC=C5CC(O)CC(O[C@@H]6OC[C@H](OC(=O)C(O)C(C)CC)[C@H](O)[C@H]6O[C@@H]6O[C@@H](C)[C@H](O)[C@@H](O)[C@H]6O)C5(C)C4CCC3(C)C1C2C` (some centres not stated), the “activity change, negative = inhibition” value was 3.03% [at 30.2 µM] (inactive).

As to `CC1=C2C(=O)C=C(CO[C@@H]3O[C@H](CO)[C@@H](O)[C@H](O)[C@H]3O)[C@@H]2[C@H]2OC(=O)[C@H](C)[C@@H]2[C@@H](O)C1`, the “activity change, negative = inhibition” value is -2.08% (inactive).

`COc1cc(C(=O)OCC2=CCC3C(C(=O)O)=COC(O[C@@H]4O[C@H](CO)[C@@H](O)[C@H](O)[C@H]4O)C23)ccc1O` (some centres not stated): the “activity change, negative = inhibition” value is -1.95% (inactive).

With `COc1cc(C(=O)OC[C@@]2(O)CO[C@@H](O[C@H]3[C@H](Oc4ccc(O)cc4)O[C@H](CO)[C@@H](O)[C@@H]3O)[C@@H]2O)cc(OC)c1O`, the “activity change, negative = inhibition” value was 1.62% [at 30.2 µM] (inactive).
